According to PubChem BioAssay (Tox21):
Inconclusive results are not listed. A number with no mark means an inactive call. Activity calls are given as the source filed them. Calls come from the whole dose curve; as a rule, active = well fitted activation curve with a large enough effect in the repeat runs; inconclusive = weak or mixed curves; inactive = flat fitted curve, though single readings scatter.

Experiment: A CellTox Green Cytotoxicity Assay to monitor cytotoxicity in HepG2 cells - 32 hour (AID 1224883); note: nearly all actives have a fitted effect of over 50% in size
Conditions: CellTox Green fluorescence; series mostly up to 76.8 µM; cytotoxicity increase: at the top concentration
Description: National Center for Advancing Translational Sciences [NCATS]
NIH Chemical Genomics Center [NCGC]
U.S. Environmental Protection Agency [EPA]
National Institutes of Environmental Health Sciences [NIEHS]
National Toxicology Program [NTP]
Cell-based models are critical for drug discovery. Determining the natural cytotoxic effects resulting from test compounds is an essential research activity. A CellTox Green Cytotoxicity Assay to monitor cytotoxicity in real time of continues cell culture during 40 hours of the compound treatment was used to screen Tox21 10K library compounds in HepG2 cells. CellTox Green Cytotoxicity Assay is a nonlytic, homogeneous, biofluorescent method to measure cytotoxicity in cell culture after experimental manipulation. The assay system uses a proprietary asymmetric cyanine dye that is excluded from viable cells but preferentially stains the dead cell's DNA. […] Viable cells produce no appreciable increases in fluorescence. Therefore, the fluorescence signal produced by the binding interaction with dead cell DNA is proportional to cytotoxicity.
The mixture of HepG2 cell suspension and reagents were dispensed at 600cells/6 ul/well in 1536-well tissue culture treated black solid bottom plates using a Multidrop dispenser. After the assay plates were incubated at a 37 C/5% CO2 incubator for 5 hours, 23 nL of compounds dissolved in DMSO, positive and negative controls was transferred to the assay plate by a pintool work station. The plates were incubated at 37 C for 40 hours. The fluorescence intensity were measured at 0h, 8h, 16h, 24h, 32h and 40h time points using ViewLux plate reader during compound treatment.
% is set by controls: 0 for no effect and ±100 for the full control effect.

Structure (SMILES) | cytotoxicity increase | Potency
C[N+](C)(C)CC(O)CC(=O)[O-] (stereo not given) | -6.51% [at 35.3 µM] | –
CC(C[N+](C)(C)C)OC(N)=O (stereo not given) | 22% [at 35.3 µM] | –
CCOC(=O)[C@H](CCc1ccccc1)N[C@@H](C)C(=O)N1[C@H](C(=O)O)C[C@@H]2CCC[C@@H]21 | -13% [at 35.3 µM] | –
COc1ccc(CCN(C)CCCC(C#N)(c2cc(OC)c(OC)c(OC)c2)C(C)C)cc1OC (stereo not given) | 27.5% [at 35.3 µM] | –
N=C(N)c1ccccc1 | -4.45% | –
Cc1cccn2c(=O)c(-c3nnn[nH]3)cnc12 | 2.82% [at 15.8 µM] | –
CC(C)OC(=O)c1ccccc1 | -6.68% | –
NS(=O)(=O)c1cc(C(=O)NN2C[C@H]3[C@H]4CCC(C4)[C@H]3C2)ccc1Cl | 22.1% [at 35.3 µM] | –
CCC(=O)OC(C)c1ccccc1 (stereo not given) | -7.04% | –
FC1(F)C(F)(F)C(F)(F)C2(F)C(F)(F)C(F)(F)C(F)(F)C(F)(F)C2(F)C1(F)F (stereo not given) | -10.8% [at 35.3 µM] | –
CC(C(=O)O)c1ccc(CC2CCCC2=O)cc1 (stereo not given) | -16.5% [at 35.3 µM] | –
CCOC(=O)Nc1ccc(NCc2ccc(F)cc2)nc1N | 0.196% [at 35.3 µM] | –
CC/C=C\CC/C=C/CO | 1.01% | –
Brc1c(NC2=NCCN2)ccc2nccnc12 | 0.911% [at 35.3 µM] | –
C=CCOCC(CC)(CO)COCC=C | -7.66% | –
OCCCC1CCCCC1 | -9.35% | –
O=C1CCCC(=O)C1 | -9.39% | –
COC(C)(C)CCCC(C)CC=O (stereo not given) | -1.56% | –
Cc1ccc(=O)n(-c2ccccc2)c1 | -14.8% [at 35.3 µM] | –
CCCc1cc(C(N)=S)ccn1 | -10% [at 35.3 µM] | –

Structure (SMILES) | cytotoxicity increase | Potency
CCCCCCCCCCCC | -4.57% | –
CN1CCCC1 | -1.09% | –
C[N+](C)(C)CCCCCC[N+](C)(C)C | – | inactive
CCOC(=O)CC(C)=O | 3.23% | –
COC(=O)c1cc(C(=O)OC)cc(S(=O)(=O)O)c1 | -5.29% | –
CCCCNC(=O)NCCCC | -2.76% | –
CCOC(C)(C)C | -10.2% | –
CC(=O)Nc1c(I)cc(I)c(C(=O)O)c1I | -8.23% [at 35.3 µM] | –
CCC(C)C1CCCCC1=O (stereo not given) | -0.542% | –
C=C[Si](OC(=C)C)(OC(=C)C)OC(=C)C | 22.3% | –
C=C1CC[C@H]2C[C@@H]1C2(C)C | 0.122% | –
NS(=O)(=O)c1ccccc1Cl | 1.37% | –
NC(=O)COCCN1CCN(C(c2ccccc2)c2ccc(Cl)cc2)CC1 (stereo not given) | -6.24% [at 35.3 µM] | –
OCCOc1ccc(OCCO)cc1 | 3.02% | –
COC(=O)c1c(Cl)c(Cl)c(C(=O)OC)c(Cl)c1Cl | 24.6% | –
Cn1cc(S(C)=O)c(=O)c2ccc(F)cc21 (stereo not given) | -3.9% [at 35.3 µM] | –
O=C(O)c1ccccc1OP(=O)(O)O | -14.7% [at 35.3 µM] | –
Cc1ccc(C#N)cc1 | -0.271% | –
O=C(CCCN1CCN(c2ccccn2)CC1)c1ccc(F)cc1 | 1.27% [at 35.3 µM] | –
CC(NC(CCc1ccccc1)C(=O)O)C(=O)N1C(=O)N(C)CC1C(=O)O (stereo not given) | -1.94% [at 35.3 µM] | –
